An excerpt weighted towards active compounds, which were near 8% of everything screened.
KB-V1 cytotox = qHTS assay for MDR1-selective chemotherapeutics: Primary screen using the drug-selected MDR subline cells KB-V1 | KB-V1 MDR cells viability, CellTiter-Glo, 72 h | Potency, µM (doses to about 46.1 µM), actives largely listed as cytotoxic | 400,000 tested, 3.4% active | AID 1347076, 2019; note: nearly all actives have a fitted effect of over 60% in size
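Luminescent ATP read-out (CellTiter-Glo, 10 min) measures survival of drug-selected KB-V1 MDR cells after 72 h, 37 degrees C compound exposure. Medium: phenol-red-free DMEM, 10% FBS. Values from fitted concentration-response curves.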
HT1080 IDH1KD tx = qHTS for induction of synthetic lethality in tumor cells producing 2HG: qHTS for the HT-1080-IDH1KD cell line; HT-1080 IDH1 knockdown viability, ATP luminescence, 48 h; 360,000 tested, 2% active; AID 686971, 2013; Potency, µM (series often up to 46.1 µM), actives largely listed as cytotoxic
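IDH1KD HT-1080 cells, 750/well, RPMI + 5% FBS; compound pinned after 2 h settling; 48 h, 37 °C; CellTiter-Glo luminescence; % activity normalised to DMSO and no-cell wells; curves fitted, classed by r2 and efficacy.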
MCF10A rerep = A quantitative high throughput screen for small molecules that induce DNA re-replication in MCF 10a normal breast cells; MCF 10A DNA re-replication, Hoechst nuclear intensity, 48 h; Potency, µM (titrated, usually from 46.1 µM), usual class: activators; 350,000 tested, 2.9% active; AID 624296, 2012; note: nearly all actives have a fitted effect of over 50% in size
KB-3-1 tox = qHTS assay for MDR1-selective chemotherapeutics: Primary screen using the parental adenocarcinoma cell KB-3-1 | Potency, µM (series often up to 46.1 µM), most hits filed as cytotoxic | KB-3-1 viability, CellTiter-Glo ATP luminescence, 72 h | 400,000 tested, 1.4% active; note: nearly all actives have a fitted effect of over 60% in size
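Cells are dispensed, compounds pinned in, plates held at 37 °C for 72 h, then CellTiter-Glo is added and luminescence read after 10 minutes. Cell line: parental KB-3-1 in phenol-red-free DMEM, 10% FBS.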
SW480 rereplic = A quantitative high throughput screen for small molecules that induce DNA re-replication in SW480 colon adenocarcinoma cells | AID 624297, 2012 | 340,000 tested, 1.8% active | SW480 DNA re-replication, Hoechst DNA content imaging, 48 h | Potency, µM (doses to about 46.1 µM), actives largely listed as activators; note: nearly all actives have a fitted effect of over 55% in size
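Image-based read-out: total Hoechst fluorescence of nuclei (405 nm excitation, 500-530 nm emission), with hits raising the fraction of high-intensity nuclei. SW480 colon cells incubated 48 hr with compounds at 37 C.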
HT1080NT lethal = qHTS for induction of synthetic lethality in tumor cells producing 2HG: qHTS for the HT-1080-NT fibrosarcoma cell line; Potency, µM (highest dose often 46.1 µM), hits mostly cytotoxic; HT-1080-NT fibrosarcoma viability, CellTiter-Glo ATP luminescence, 48 h; AID 686970, 2013; 360,000 tested, 1.6% active;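 note: NT is the 2HG producing partner of a matched IDH1 knockdown line; nearly all actives have a fitted effect of over 55% in size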
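HT-1080-NT; 750 cells/well; 5% FBS RPMI; 48 h compound, 37 degrees C; CellTiter-Glo luminescence; curve fitting and curve-class assignment.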
Numbers stand for hits; - = inactive; ? = inconclusive; . = not tested or not shown; [ ] = dose if it differs, or a comment. Calls come from the whole dose curve; as a rule, active = well fitted curve in the direction sought with a large enough effect; inconclusive = small, poorly fitted or top-dose-only effect, or another doubt; inactive = no such curve, though single readings can be large; an effect the other way counts as inactive or inconclusive.

SMILES	KB-V1 cytotox	HT1080 IDH1KD tx	MCF10A rerep	KB-3-1 tox	SW480 rereplic	HT1080NT lethal
O=C(Cn1c(C(F)(F)F)nc2ccccc21)N1CCCC1	-	-	-	-	-	-
O=C(CSc1ccc(-c2ccco2)nn1)c1ccc(F)cc1	26µM	-	-	-	-	-
CN(C)c1ccc(C(=O)/C=C/c2ccc(Br)cc2)cc1	-	-	-	-	?	-
Cc1ccc(-c2nn(CCC(=O)NC(C)C)c(=O)c3ccccc23)cc1	-	-	-	-	-	-
CN(Cc1ccccc1)C(=O)c1cccnc1	-	-	-	-	-	-
Cc1ccc(Nc2nc(-c3ccc(S(=O)(=O)N4CCOCC4)cc3)cs2)cc1Cl	?	16µM	?	-	-	23µM
Cc1cc(CNC(=O)c2ccc3c(c2)OCO3)c2ccccc2n1	?	?	-	?	?	?
CCOc1ccc(NC(=O)CSc2nc3ccccc3c(=O)n2CCCC(=O)NCC2CCCO2)cc1 (stereo not drawn)	-	-	-	-	-	-
CC1CCCN(C(=O)CN2CCC(c3nc4ccc(Cl)cc4[nH]3)CC2)C1 (stereo not drawn)	?	-	-	-	-	-
C/C(=N\NC(=O)Cn1nc(C)c(Br)c1C)c1cccs1	15µM	-	-	-	-	-
COc1c(S(=O)(=O)NCCCn2ccnc2)ccc(Cl)c1Cl	-	-	12µM	-	?	-
COc1ccc(-c2csc(C(C)(O)c3ccccc3)n2)cc1 (stereo not drawn)	-	?	.	-	.	?
Cn1c(CCCOc2ccc(Cl)cc2Cl)nnc1SCC(=O)Nc1cccc(F)c1	-	-	?	-	-	?
O=C(c1cccc(S(=O)(=O)Nc2ccc(Br)cc2)c1)N1CCC1	-	-	-	-	-	-
CC(C)CN1C(=O)N(c2ccc(Cl)cc2)C(C)(O)CC1(C)C (stereo not drawn)	-	-	?	-	-	-
CC(=O)N1c2ccc(C)cc2Sc2c1ccc1ccccc21	-	-	20.6µM	-	?	?
N/C(=N\OC(=O)c1cc([N+](=O)[O-])ccc1Cl)c1cccnc1	?	-	18.4µM	?	?	-
O=S(=O)(c1ccccc1F)N1CCN(Cc2cc3c(cc2Br)OCCO3)CC1	21µM	-	?	-	-	-
CC(=O)c1c(C)[nH]c(C(=O)NCCc2cccc(C)c2)c1C	-	?	-	-	-	-
Cc1cccc(C2(c3cccc(C)c3)CC2C(=O)Nc2ccc([N+](=O)[O-])cc2O)c1 (stereo not drawn)	4.6µM	?	?	21µM	?	?
CN(Cc1cc(Cl)cc(Cl)c1)CC(C(=O)c1ccccc1)c1ccccc1 (stereo not drawn)	-	?	16µM	?	13µM	-
CCCCN(Cc1cc2ccccc2[nH]c1=O)S(C)(=O)=O	?	-	-	-	10.3µM	-
CCCCCCOC(=O)C(C#N)c1nc2ccccc2nc1N1CCOCC1 (stereo not drawn)	-	-	-	-	-	-
CCCN(C(=O)c1nn(-c2ccc(C)cc2)c(=O)c2c1c1ccccc1n2C)c1ccccc1C	-	.	.	-	.	.
CSc1ccccc1C(=O)OCC(=O)Nc1ccc(N2CCOCC2)cc1	20.6µM	-	-	-	-	-
SMILES	KB-V1 cytotox	HT1080 IDH1KD tx	MCF10A rerep	KB-3-1 tox	SW480 rereplic	HT1080NT lethal
Cc1sc2nc(CSc3nnc(Cc4cccs4)n3C3CCCCC3)[nH]c(=O)c2c1C	-	-	-	-	-	-
CCOC(=O)C1=C(C)Nc2nc(SC)nn2C1c1ccc(C(=O)OC)cc1 (stereo not drawn)	5.8µM	-	-	-	-	-
COCCn1c(SCC(=O)c2c(N)n(C3CC3)c(=O)[nH]c2=O)nnc1-c1cccc(C)c1	?	-	-	-	-	-
COc1ccc([N+](=O)[O-])cc1-n1cnnn1	?	-	-	-	-	-
CCC(/C=N/NC(=O)c1ccccc1F)CC	-	-	-	-	-	-
COc1ccc(-c2nn(-c3ccccc3)cc2/C=C/C(=O)N2CCN(c3ccccn3)CC2)cc1	15µM	-	-	-	-	-
CCOC(=O)c1cc(-c2csc(COc3ccccc3Cl)n2)on1	-	-	-	-	-	-
CN(C)CCCn1c2c3ccccc3ccc2c2oc(=O)c3ccccc3c21	?	-	3.7µM	?	18µM	-
Cc1nc2ccccc2n1CC(O)COc1ccccc1Cl (stereo not drawn)	-	-	-	-	-	-
Cc1ccc(NC(=O)CSc2nc(N)cc(N)n2)cc1S(=O)(=O)N1CCOCC1	-	-	?	-	3.7µM	-
CN(C)S(=O)(=O)c1ccc(-c2cn3ccccc3n2)cc1	16µM	?	-	-	-	?
CN(C)CCCN(C(=O)CCOc1ccccc1)c1nc2ccc(F)cc2s1	-	20.6µM	?	-	?	18.4µM
Cc1nc2ccccc2c(=O)n1/N=C/c1ccc(N(C)C)cc1	-	-	-	-	-	-
O=C(Cn1nc(C(=O)O)c2ccccc2c1=O)Nc1ccccc1C(F)(F)F	-	-	-	-	-	-
COc1cc2c(cc1OC)C(C)N(CC(=O)Nc1ccc(C)c(S(=O)(=O)N3CCOCC3)c1)CC2 (stereo not drawn)	-	?	-	-	-	16µM
COc1ccc(C(=O)Nn2c(SCC(=O)NCc3ccco3)nc3ccccc3c2=O)cc1	?	?	-	?	-	?
CCCCCCNC(=O)C(C#N)c1nc2ccccc2nc1N1CCCC1 (stereo not drawn)	-	-	13µM	-	?	-
Cc1cc2oc(C(=O)Nc3nonc3C)c(C)c2cc1C	-	-	-	-	-	?
Cc1cccc(N2CCN(C(=O)C3CCN(S(=O)(=O)c4c(C)noc4C)CC3)CC2)c1C	?	-	-	-	-	-
CN1N=C(N)c2cn(C3OC(COP(=O)(O)O)C(O)C3O)c3ncnc1c23 (stereo not drawn)	?	?	-	1.8µM	-	-
COc1ccc(OC)c(C2CC(c3ccccc3)=NN2C(=S)Nc2ccccc2)c1 (stereo not drawn)	-	?	4.1µM	-	4.6µM	?
CCN(CC)CCOC(=O)c1ccc(N/C=C(/C#N)c2nc(-c3ccc(OC)c(OC)c3)cs2)cc1	-	-	18µM	-	23µM	23µM
COc1ccc(N2CCN(C(=O)/C=C/c3ccco3)CC2)cc1	?	-	-	-	-	-
CCOc1ccc(NC(=O)N2CCN(c3nnc(C)c4c(C)n(-c5ccccc5)nc34)CC2)cc1	-	.	.	-	.	.
COc1cc(CCC(=O)Nc2c(C(=O)N3CCN(c4ccccc4OC)CC3)oc3ccccc23)on1	-	-	-	-	-	-
O=C(OC1CCCCC1)c1ccc(NC(=O)c2ccco2)cc1	-	?	14.6µM	-	-	-

Screening data from PubChem BioAssay.
